Measurements published in the supplement of paper PMC6607015.
Counter-ions that a name gives are not always drawn.

Key:
Details in all cases: compound concentration in added solution (µM; 5 µl added to 20 µl cells): 10; 18 h
A431 [1] = experiment: LBPA endosome anti-LBPA integrated intensity (sum per cell), Z-score; higher = more LBPA staining
Summary of the method: (§1)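 Z-scores normalised in AcuityXpress are given for per-cell integrated LBPA or filipin intensity, measured whole-cell or within LBPA endosomes by MetaXpress segmentation. Cells (HeLa MZ or A431, 3,500 per well in 20 µl) were seeded onto 5 µl of 10 µM compound solution in duplicate 384-well imaging plates and fixed in 4% PFA after 18 h.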

HeLa MZ [2] = experiment: as above
Summary of the method: as §1

A431 [3] = experiment: whole-cell filipin (free cholesterol) integrated intensity, Z-score; higher = more cholesterol staining
Summary of the method: as §1

HeLa MZ [4] = experiment: as above
Summary of the method: as §1

A431 [5] = experiment: filipin (cholesterol) integrated intensity within LBPA endosomes, Z-score; higher = more cholesterol in LBPA endosomes
Summary of the method: as §1

HeLa MZ [6] = experiment: as above
Summary of the method: as §1

SMILES | LBPA endosome anti-LBPA integrated intensity (z-score) (A431 [1]) | LBPA endosome anti-LBPA integrated intensity (z-score) (HeLa MZ [2]) | whole-cell filipin (z-score) (A431 [3]) | whole-cell filipin (z-score) (HeLa MZ [4]) | filipin (z-score) (A431 [5]) | filipin (z-score) (HeLa MZ [6])
Cn1nnnc1SCC1=C(C(=O)O)N2C(=O)[C@@H](NC(=O)[C@H](O)c3ccccc3)[C@H]2SC1 [Cefamandole sodium salt] | -0.486 | -0.416 | -0.496 | 0.0398 | -0.431 | -0.551
NC(=O)NC1NC(=O)NC1=O (stereo unspecified) [Allantoin] | -0.71 | -1.01 | -1.02 | -0.573 | -0.456 | -0.604
C=C[C@H]1CN2CC[C@H]1C[C@@H]2[C@@H](O)c1ccnc2ccc(OC)cc12 [Quinidine hydrochloride monohydrate] | 0.635 | 0.796 | 0.722 | -0.0406 | 0.638 | 0.436
CN(N=O)C(=O)N[C@@H](C=O)[C@@H](O)[C@H](O)[C@H](O)CO [Streptozotocin] | -0.585 | -0.52 | -0.71 | -0.525 | -0.474 | -0.51
CCOc1nc2cccc(C(=O)O)c2n1Cc1ccc(-c2ccccc2-c2nnn[nH]2)cc1 [Candesartan] | -0.346 | 0.346 | 0.0521 | 0.386 | -0.389 | -0.218
O=C1NCCN1c1ncc([N+](=O)[O-])s1 [Niridazole] | -0.413 | 0.107 | -0.918 | -0.144 | -0.517 | -0.432
Cc1cccc(C)c1NC(=O)C(C)N (stereo unspecified) [Tocainide hydrochloride] | -0.343 | -0.526 | 0.139 | -0.393 | -0.431 | -0.603
COc1cc(NS(=O)(=O)c2ccc(N)cc2)ncn1 [Sulfamonomethoxine] | -0.448 | 0.107 | -0.452 | 0.0403 | -0.378 | -0.344
Nc1nc(N)c2nc(-c3ccccc3)c(N)nc2n1 [Triamterene] | 0.172 | -1.01 | -0.647 | -1.14 | -0.443 | -0.487
O=C(O)CN(CCN(CC(=O)O)CC(=O)O)CCN(CC(=O)O)CC(=O)O [Pentetic acid] | -0.425 | -1.12 | -0.45 | -0.669 | -0.443 | -0.521
CC1(C)S[C@@H]2[C@H](NC(=O)[C@H](N)c3ccc(O)cc3)C(=O)N2[C@H]1C(=O)O [Amoxicillin] | -0.419 | 0.0287 | -0.393 | -0.0853 | -0.524 | -0.539
CC(C)N1CCN(c2ccc(OCC3COC(Cn4cncn4)(c4ccc(Cl)cc4Cl)O3)cc2)CC1 (stereo unspecified) [Terconazole] | 3.33 | 2.49 | 1.58 | 1.5 | 3.31 | 4.7
O=C1c2ccccc2S(=O)(=O)N1CCCCN1CCN(c2ncccn2)CC1 [Ipsapirone] | -0.419 | 0.911 | -0.664 | -0.262 | -0.426 | 0.0372
O=S(=O)(O)CCS [Mesna] | -0.366 | 0.0893 | -0.163 | 0.141 | -0.454 | -0.55
CN(C)CC/C=C1/c2ccccc2COc2ccc(CC(=O)O)cc21 [Olopatadine hydrochloride] | -0.245 | 0.672 | 0.305 | 0.861 | -0.37 | -0.275
NNCCc1ccccc1 [Phenelzine sulfate] | -0.403 | -0.966 | -0.414 | -0.115 | -0.439 | -0.425
CCCCc1nc(Cl)c(CO)n1Cc1ccc(-c2ccccc2-c2nnn[nH]2)cc1 [Losartan] | -0.107 | -0.132 | 0.421 | -0.132 | -0.313 | -0.537
COc1ccc(/C=C/C(=O)Nc2ccccc2C(=O)O)cc1OC [Tranilast] | -0.353 | -0.361 | -0.609 | -0.648 | -0.443 | -0.608
CC(C(=O)O)c1ccc2c(c1)Cc1cccnc1O2 (stereo unspecified) [Pranoprofen] | -0.52 | -0.228 | -0.251 | -0.607 | -0.527 | -0.553
CCn1cc(C(=O)O)c(=O)c2cnc(N3CCCC3)nc21 [Piromidic acid] | -0.472 | -0.684 | -0.293 | 0.123 | -0.374 | -0.418
NS(=O)(=O)Cc1noc2ccccc12 [Zonisamide] | -0.257 | 0.173 | -0.0819 | 0.0656 | -0.385 | -0.275
Nc1nc(N)nc(-c2cc(Cl)ccc2Cl)n1 [Irsogladine maleate] | -0.232 | 0.679 | -0.0416 | 0.316 | -0.334 | -0.292
CC(C)(C)NCC(O)COc1cccc2c1CC(O)C(O)C2 (stereo unspecified) [Nadolol] | -0.438 | 0.289 | -0.0909 | 0.44 | -0.44 | -0.157

SMILES | LBPA endosome anti-LBPA integrated intensity (z-score) (A431 [1]) | LBPA endosome anti-LBPA integrated intensity (z-score) (HeLa MZ [2]) | whole-cell filipin (z-score) (A431 [3]) | whole-cell filipin (z-score) (HeLa MZ [4]) | filipin (z-score) (A431 [5]) | filipin (z-score) (HeLa MZ [6])
CC[C@H]1OC(=O)[C@H](C)[C@@H](O[C@H]2C[C@@](C)(OC)[C@@H](O)[C@H](C)O2)[C@H](C)[C@@H](O[C@@H]2O[C@H](C)C[C@H](N(C)C)[C@H]2O)[C@](C)(OC)C[C@@H](C)C(=O)[C@H](C)[C@@H](O)[C@]1(C)O [Clarithromycin] | -0.524 | 0.332 | -0.0542 | 0.0043 | -0.407 | -0.21
CO[C@H]1/C=C/O[C@@]2(C)Oc3c(C)c(O)c4c(c3C2=O)C2=NC3(CCN(CC(C)C)CC3)NC2=C(NC(=O)/C(C)=C\C=C\[C@H](C)[C@H](O)[C@@H](C)[C@@H](O)[C@@H](C)[C@H](OC(C)=O)[C@@H]1C)C4=O [Rifabutin] | -0.125 | 1.08 | 0.49 | 0.136 | -0.0844 | 0.633
CNC(=C[N+](=O)[O-])NCCSCc1csc(CN(C)C)n1 [Nizatidine] | -0.247 | -0.223 | 0.149 | -0.639 | -0.347 | -0.405
CCCNC(C)(C)COC(=O)c1ccccc1 [Meprylcaine hydrochloride] | -0.522 | -0.427 | -0.299 | -0.094 | -0.429 | -0.419
CCC(=O)OCC(=O)[C@@]1(OC(=O)CC)[C@H](C)C[C@H]2[C@H]3[C@H]([C@@H](O)C[C@@]21C)[C@@]1(C)C=CC(=O)C=C1C[C@H]3Cl [Alclometasone dipropionate] | -0.24 | 0.1 | -0.316 | -0.125 | -0.325 | -0.277
CC(=O)SCC(Cc1ccccc1)C(=O)NCC(=O)OCc1ccccc1 (stereo unspecified) [Racecadotril] | -0.747 | -1.18 | -0.139 | -0.415 | -0.589 | -0.468
CN(Cc1cnc2nc(N)nc(N)c2n1)c1ccc(C(=O)N[C@@H](CCC(=O)O)C(=O)O)cc1 (racemic) [Amethopterin (R,S)] | -0.376 | 2.61 | 0.379 | 2.03 | -0.749 | -0.934
C[C@@H]1C[C@H]2[C@@H]3C[C@H](F)C4=CC(=O)C=C[C@]4(C)[C@@]3(F)[C@@H](O)C[C@]2(C)[C@@]1(O)C(=O)CO [Flumethasone] | -0.341 | -0.862 | -0.0225 | 0.117 | -0.194 | -0.317
CC(=O)CCCCn1c(=O)c2c(ncn2C)n(C)c1=O [Pentoxifylline] | -0.527 | -0.115 | -0.786 | -0.278 | -0.513 | -0.514
C#C[C@]1(O)CC[C@H]2[C@@H]3CCc4cc(O)ccc4[C@H]3CC[C@@]21C [Ethinylestradiol] | -0.522 | -1.4 | -0.139 | -0.678 | -0.442 | -0.49
CN(C)CCOC(C)(c1ccccc1)c1ccccn1 (stereo unspecified) [Doxylamine succinate] | -0.48 | 0.575 | -0.578 | -0.502 | -0.488 | -0.154
CO[C@@]1(NC(=O)Cc2cccs2)C(=O)N2C(C(=O)O)=C(COC(N)=O)CS[C@@H]21 [Cefoxitin sodium salt] | -0.479 | 0.482 | -0.426 | -0.439 | -0.487 | -0.515
O=C(NCC1CCCCN1)c1cc(OCC(F)(F)F)ccc1OCC(F)(F)F (stereo unspecified) [Flecainide acetate] | 0.848 | 1.72 | 1.08 | 0.76 | 0.948 | 0.836
COC(=O)C1=C(C#N)NC(C)=C(C(=O)OC(C)C)C1c1cccc([N+](=O)[O-])c1 (stereo unspecified) [Nilvadipine] | -0.407 | -0.929 | 0.11 | 0.875 | -0.268 | -0.158
Cc1ccccc1OCC(O)CO (stereo unspecified) [Mephenesin] | -0.324 | 0.139 | -0.27 | 0.183 | -0.409 | -0.223
CC(C)c1c(C(=O)Nc2ccccc2)c(-c2ccccc2)c(-c2ccc(F)cc2)n1CC[C@@H](O)C[C@@H](O)CC(=O)O [Atorvastatin] | -0.737 | -0.992 | -0.0189 | -0.402 | -0.543 | -0.45
COc1ccc2[nH]c([S+]([O-])Cc3ncc(C)c(OC)c3C)nc2n1 (stereo unspecified) [Tenatoprazole] | -0.331 | 0.434 | -0.478 | 0.112 | -0.438 | -0.258
COc1cc2ncnc(Nc3ccc(F)c(Cl)c3)c2cc1OCCCN1CCOCC1 [Gefitinib] | 3.94 | 2.43 | 0.816 | 0.788 | 2.49 | 2.83
CCCNC(C)C(=O)Nc1ccccc1C (stereo unspecified) [Prilocaine hydrochloride] | -0.398 | -0.0706 | -0.685 | -0.312 | -0.467 | -0.406
CNCC[C@@H](Oc1ccccc1C)c1ccccc1 [Tomoxetine hydrochloride] | -0.073 | -0.709 | 0.0322 | -0.417 | -0.072 | -0.0592
Cc1c(N(C)CS(=O)(=O)O)c(=O)n(-c2ccccc2)n1C [Dipyrone] | -0.646 | -1.3 | -0.336 | -0.214 | -0.539 | -0.551
CN(C)[C@@H]1C(O)=C(C(N)=O)C(=O)[C@@]2(O)C(O)=C3C(=O)c4c(O)cccc4[C@@](C)(O)[C@H]3[C@H](O)[C@@H]12 [Oxytetracycline dihydrate] | -0.525 | -0.93 | -0.872 | -0.703 | -0.537 | -0.753
CC(=O)OCC(=O)[C@@]12OC3(CCCC3)O[C@@H]1C[C@H]1[C@@H]3CCC4=CC(=O)C=C[C@]4(C)[C@@]3(F)[C@@H](O)C[C@@]12C [Amcinonide] | -0.0445 | 0.215 | 0.476 | 0.977 | -0.0127 | 0.16
